Autophagy HCS = alters autophagy in cells | MEF GFP-LC3 puncta imaging; test concentration mostly 10 µM | 0.98% of 190,000 active | calls only at 10 µM (by protocol);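 active = percentage of spot-positive cells more than 3 SD above its plate mean, without a fluorescence outlier flag or 80% toxicity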
PTEN del growth = growth suppressors of cells with PTEN tumor suppressor deletion | HCT116 PTEN-null viability, CellTiter-Glo, 60 h; hits give low values | viability, % at 10 µM | 1.2% of 140,000 active | AID 827;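 active = viability at or below a set limit, 4 SD under the median of all tested compounds, cut at about 3.7% in these data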;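 note: PTEN knockout HCT116 line with beta catenin targeted HCT116 as companion control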
Insulin prom inh = TRM-6 insulin promoter activity inhibition; inhibition, % at 2 µM; 0.9% of 130,000 active; AID 1273; TRM-6 cells (human fetal islet line), insulin promoter-eGFP reporter, imaging; reporter expression induced with tamoxifen;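 active = inhibition above the mean plus 3 SD, with well images judged a real hit on visual review, cut at about 60% in these data, passing the limit was not always enough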
bCat KO growth = beta-catenin-lacking colon tumor cell growth suppression. 1.5% of 140,000 active. viability, % at 10 µM. HCT116 beta-catenin knockout viability, CellTiter-Glo, 60 h; hits give low values. AID 818;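 active = viability at or under a set limit, the compound median less 4 SD, cut at about 6% in these data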
Ins promoter up = MIN6 insulin promoter up-regulation | AID 1625 | MIN6 insulin promoter-GFP reporter, high-content imaging; hits give high values | z-score at 5 µM | 0.3% of 190,000 active;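 active = z-score above 3 at 5 µM with at least 500 cells counted in the well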
Lmaj promast = inhibitors of Leishmania major promastigote growth; Leishmania major promastigotes, resazurin fluorescence viability; inhibition, % at 10 µM; 9% of 200,000 active; in the data active = inhibition above about 50%;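 note: promastigotes grown with compound for 44 hours at 28 °C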
Hits are given with their value. Hits are enriched below; roughly 9.6% of the tested compounds scored in any of these assays.

How did CCS(=O)(=O)c1ccc2oc(Nc3ccc(C(C)(C)C)cc3)nc2c1 do in these assays?
Autophagy HCS: inactive; Ins promoter up: inactive; Lmaj promast: inactive

Results for O=C(CN1CCOc2ccccc21)NCc1ccc(F)cc1 ?
Autophagy HCS: inactive; PTEN del growth: inactive; Insulin prom inh: 60.0; bCat KO growth: inactive; Ins promoter up: inactive; Lmaj promast: inactive

What do the screens show for `CN(C)c1ccc(S(=O)(=O)NCC(=O)OCC(=O)Nc2cc(Cl)cc(Cl)c2)cc1[N+](=O)[O-]`?
Autophagy HCS: inactive; PTEN del growth: inactive; Insulin prom inh: inactive; bCat KO growth: inactive; Ins promoter up: inactive; Lmaj promast: inactive

How did COc1ccc(OC)c(N2Cc3ccccc3C2)c1 do in these assays?
Autophagy HCS: inactive; PTEN del growth: inactive; Insulin prom inh: inactive; bCat KO growth: inactive; Lmaj promast: inactive

How did CCCN1Cc2cccc(C(=O)NC3CCCC3)c2C1=O do in these assays?
Autophagy HCS: inactive; PTEN del growth: inactive; Insulin prom inh: 94; bCat KO growth: inactive; Ins promoter up: inactive; Lmaj promast: inactive

Results for O=C(NC1CCCCCC1)C1CCN(S(=O)(=O)N2CCC3(CC2)OCCO3)CC1 ?
Autophagy HCS: active; PTEN del growth: inactive; Insulin prom inh: inactive; bCat KO growth: inactive; Ins promoter up: inactive; Lmaj promast: inactive

Results for CC(C)OC(=O)c1ccc(NC(=O)c2ccccc2)cc1 ?
Autophagy HCS: active; PTEN del growth: inactive; Insulin prom inh: inactive; bCat KO growth: inactive; Lmaj promast: inactive

How did O=C(CSc1ccccc1)N(c1ccc(Br)cc1)c1nccs1 do in these assays?
Autophagy HCS: inactive; PTEN del growth: inactive; Insulin prom inh: inactive; bCat KO growth: inactive; Ins promoter up: inactive; Lmaj promast: 67

Results for CCn1c(CCNC(=O)c2ccc(OC)cc2)nnc1SCc1ccc(Cl)cc1Cl ?
Autophagy HCS: inactive; PTEN del growth: inactive; Insulin prom inh: inactive; bCat KO growth: inactive; Ins promoter up: inactive; Lmaj promast: 91

What do the screens show for `COCc1cc(=O)[nH]c(Nc2nc(C)c3ccccc3n2)n1`?
Autophagy HCS: inactive; PTEN del growth: 2.3; Insulin prom inh: inactive; bCat KO growth: 1.7; Ins promoter up: inactive; Lmaj promast: 79

Results for COc1ccc(-c2nc(CC(=O)O)cs2)cc1 ?
Autophagy HCS: inactive; PTEN del growth: inactive; Insulin prom inh: inactive; bCat KO growth: inactive; Ins promoter up: inactive; Lmaj promast: inactive

Results for Cc1cc2nc(CCN(Cc3cccnc3)C(=S)Nc3ccccc3)[nH]c2cc1C ?
Autophagy HCS: inactive; PTEN del growth: inactive; Insulin prom inh: inactive; bCat KO growth: inactive; Ins promoter up: inactive; Lmaj promast: 91

How did COc1ccc(C(=O)N2CCOCC2)cc1S(=O)(=O)N1CCCc2ccccc21 do in these assays?
Autophagy HCS: inactive; Insulin prom inh: inactive; Ins promoter up: inactive; Lmaj promast: inactive

What do the screens show for `CCN(CC)C(=O)C1CCN(Cc2cn(C)nc2-c2ccc(Oc3ccccc3)cc2)CC1`?
Autophagy HCS: inactive; Insulin prom inh: inactive; Lmaj promast: inactive

How did O=C(N/N=C/c1ccc(N2CCCCC2)o1)C(O)(c1ccccc1)c1ccccc1 do in these assays?
Autophagy HCS: inactive; PTEN del growth: inactive; Insulin prom inh: inactive; bCat KO growth: inactive; Ins promoter up: inactive; Lmaj promast: inactive

Results for COC(=O)c1ccc(Oc2nc(Nc3ccc(C)c(C)c3)nc(N(C)C)n2)cc1 ?
Autophagy HCS: inactive; PTEN del growth: inactive; Insulin prom inh: inactive; bCat KO growth: inactive; Ins promoter up: inactive; Lmaj promast: 74

How did CCn1cc(/C=N/NC(=O)COc2cccc3cccnc23)c2ccccc21 do in these assays?
Autophagy HCS: inactive; PTEN del growth: inactive; Insulin prom inh: inactive; bCat KO growth: inactive; Ins promoter up: inactive; Lmaj promast: 60.3

What do the screens show for `Cc1ccc(-c2nc(CN(CC3CCC3)CC3CCCO3)c(C)o2)s1` (centres undefined)?
Autophagy HCS: inactive; Ins promoter up: inactive; Lmaj promast: inactive

Results for Cc1cc(N2CCCC2)nc2ccc(NC(=S)NCCCOC(C)C)cc12 ?
Autophagy HCS: inactive; Insulin prom inh: inactive; Ins promoter up: inactive; Lmaj promast: 93

Results for CCN1CCN(CCCNC(=O)C2c3ccccc3C(=O)N(C)C2c2ccc(OC)cc2)CC1 (centres undefined) ?
Autophagy HCS: inactive; PTEN del growth: inactive; Insulin prom inh: inactive; bCat KO growth: inactive; Lmaj promast: inactive

What do the screens show for `CCOc1cccc2cc(-c3nnc(NCc4ccc5c(c4)OCO5)s3)c(=O)oc12`?
Autophagy HCS: active; PTEN del growth: inactive; bCat KO growth: inactive; Ins promoter up: inactive; Lmaj promast: inactive

What do the screens show for `Cc1ccccc1NS(=O)(=O)c1cc(C(=O)NCCSC2CCCCC2)ccc1C`?
Autophagy HCS: inactive; PTEN del growth: inactive; bCat KO growth: inactive; Ins promoter up: inactive; Lmaj promast: 100

What do the screens show for `CCOC(=O)N1CCC(N2CCN(Cc3ccccc3)C(CCO)C2)CC1` (centres undefined)?
Autophagy HCS: inactive; Insulin prom inh: inactive; Ins promoter up: inactive; Lmaj promast: 50.1

How did CC(C)(NO)/C(=N/O)c1ccc(Br)cc1 do in these assays?
Autophagy HCS: inactive; PTEN del growth: inactive; Insulin prom inh: inactive; bCat KO growth: inactive; Ins promoter up: inactive; Lmaj promast: inactive

What do the screens show for `CC(C)Cc1nc2ccccc2[nH]1`?
Ins promoter up: inactive

What do the screens show for `Cc1c(OCc2ccccc2)c(=O)ccn1Cc1ccccc1`?
Autophagy HCS: inactive; PTEN del growth: inactive; Insulin prom inh: inactive; bCat KO growth: inactive; Ins promoter up: inactive; Lmaj promast: inactive

What do the screens show for `O=C(O)CNc1ccc(S(=O)(=O)C(F)(F)F)cc1[N+](=O)[O-]`?
Ins promoter up: inactive

Results for O=C(ONC1=NCCCCC1)c1cccc([N+](=O)[O-])c1 ?
Autophagy HCS: inactive; Insulin prom inh: inactive; Ins promoter up: inactive; Lmaj promast: inactive

How did COc1cc(/C=C(\C#N)c2nc(-c3cc4ccccc4oc3=O)cs2)ccc1O do in these assays?
Autophagy HCS: inactive; PTEN del growth: inactive; bCat KO growth: inactive; Ins promoter up: inactive; Lmaj promast: 61

How did Cc1cccc(NC(=O)NCCc2c[nH]c3ccccc23)c1 do in these assays?
Autophagy HCS: inactive; PTEN del growth: inactive; Insulin prom inh: inactive; bCat KO growth: inactive; Ins promoter up: inactive; Lmaj promast: 89

Results for Cc1cc2oc(=O)cc(CN3CCN(S(=O)(=O)/C=C/c4ccccc4)CC3)c2cc1C ?
Autophagy HCS: inactive; PTEN del growth: inactive; Insulin prom inh: inactive; bCat KO growth: inactive; Ins promoter up: inactive; Lmaj promast: 96

Results for COc1ccc(OC)c(-n2c(N)c(C(=O)NCC3CCCO3)c3nc4ccccc4nc32)c1 (centres undefined) ?
Autophagy HCS: inactive; PTEN del growth: inactive; Insulin prom inh: inactive; bCat KO growth: inactive; Ins promoter up: inactive; Lmaj promast: inactive
